Structures are written as SMILES. Compounds without any hit were thinned out: in the full panel of roughly 83,000, 20% have a hit.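 The test compound was applied at a single concentration to cells in 96-well plates for 48 hours, and percent growth was recorded.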 Unmarked numbers belong to inactive results. Activity calls are given as the source filed them. The calls were made as follows: active = growth percent below 10; inactive = the rest.

The subject of the first test is HOP-62 NSCLC. Kind of test: NCI-60 one-dose screen, 48 h (100 = growth as untreated, 0 = no growth, -100 = all killed). Particulars: 10 µM unless noted.
As for `Cc1ccc(NC(=O)CN2CCN(c3ncnc4c3cnn4-c3ccccc3)CC2)cc1`, the growth is 95.6%. As to `Cc1ccc(NCC(=O)Cn2cc(COc3ccc(C=Nc4cnc5ccccc5c4)cc3)nn2)cc1`, the growth was 102%. On to `CN(C)CCOc1ccc(C(=O)C2[C@H](c3ccc(Cl)cc3)[C@@H](c3ccccc3)NC23C(=O)Nc2ccccc23)cc1` (stereo partly drawn), for which the growth was 84.2%.

With `CC(C)(C)OC(=O)/C=C/c1cccc2c1C(=O)NC(C)(c1cc3cc(Cl)ccc3oc1=O)N2` (stereo not drawn), the growth was 64%. With `CCOC(=O)/C=C/c1cccc2c1C(=O)NC(C)(c1cc3cc(Cl)ccc3oc1=O)N2` (stereo not drawn), the growth is 55.7%.

Take `N=C1N=C(SCc2nc3ccccc3[nH]2)NC(=O)/C1=C/c1ccc(Cl)cc1`: the growth is 102%. Take `CC(C)CSc1nc(NCCc2c[nH]c3ccccc23)c(C#N)c(-c2ccccc2)n1`: the growth is 68.8%. As to `COc1ccc(C(SCCNCc2cc(N(C)C)ccn2)(c2ccccc2)c2ccccc2)cc1`, the growth was 10.9%.

Regarding `Cc1cccc(-c2nc(Nc3ccc(C)c(S(N)(=O)=O)c3)c3ccccc3n2)c1`, the growth was 76.1%. Still for that read-out and setting: as for `Cn1cc(-c2cc(N)n3nc(-c4cn(C)c5ccccc45)cc3n2)c2cc(Br)ccc21`, the figure is -45.2% (active); as for `CC12CC[C@@H]3[C@]4(C)COC(c5cn[nH]c5-c5cccc(Cl)c5)O[C@@H]4CC[C@@]3(C)[C@@H]1CC(C1=CCOC1=O)O2` (stereo partly drawn), 74.6%; as for `COc1ccc(NC(=O)Cn2c3c(sc2=O)[C@H]2[C@@H](O)[C@@H](O)[C@H](O)[C@@H]2CS3)cc1`, 99.5%.

For `CC1(C)CC[C@]2(C(=O)O)CC[C@]3(C)C(=CCC4[C@@]5(C)C[C@@H](O)[C@@H]6OC(c7ccco7)OC[C@@]6(C)C5CC[C@]43C)C2C1` (stereo partly drawn), the growth was 43.1%. Same read-out and setting: as for `Nc1nnc(-c2c[nH]c3ccc(Br)cc23)c(-c2c[nH]c3ncc(Br)cc23)n1`, the figure is 49.4%; as for `O=C(c1ccccc1)c1ccc2nc(-c3ccc(F)cc3)[nH]c2c1`, 83.5%.

For `Cn1cc(-c2cc(N)n3nc(-c4cn(C)c5ccc(Cl)cc45)cc3n2)c2ccccc21`, the growth is 115%. On to `O=C(CSc1nc2ccccc2c(=O)[nH]1)NCCN1CCCCC1`, for which the growth is 106%. As to `CCCn1cc(-c2nc(Nc3ccc(C(=O)NCCCCNc4cccc5c4C(=O)N(C4CCC(=O)NC4=O)C5=O)cc3)nc3[nH]ccc23)cn1` (stereo not drawn), the growth is -1.38% (active). For the compound `O=c1[nH]c2ccc(Cl)cc2cc1CSc1nccc(-c2ccc(Cl)cc2)n1`, the growth was 7.77% (active). As to `C=C1CC[C@@H]2[C@]3(C)COC(c4ccccc4)O[C@@H]3CC[C@@]2(C)[C@@H]1C/C=C1/C(=O)OCC1OC(C)=O` (stereo partly drawn), the growth is -27.7% (active). Consider `Cc1cccc(Nc2nc3ccccc3nc2/C=C/c2ccc(F)cc2)c1`, for which the growth was 99.7%.

In the case of `Brc1ccc(N/N=C/c2c[nH]c3ccc(Br)cc23)nc1`, the growth is -16.7% (active).

Take `C=C1CC[C@@H]2[C@]3(C)COC(c4cn[nH]c4-c4ccc(C)cc4)O[C@@H]3CC[C@@]2(C)[C@@H]1C/C=C1/C(=O)OCC1O` (stereo partly drawn): the growth is 27.4%.

In the case of `O=C(Cn1c(/C=C/c2ccccc2)nc2ccccc2c1=O)Nc1ccc(Cl)cc1`, the growth is 57.9%.

For the compound `C=C1CCC2C3(C)COC(c4ccco4)OC3CCC2(C)C1CC(Sc1ccccc1)C1=CCOC1=O` (stereo not drawn), the growth is 100%.

The next test relates to NCI-H460 lung. The test is described as above. Particulars: 10 µM unless noted.
For the compound `Cc1ccc(NC(=O)CN2CCN(c3ncnc4c3cnn4-c3ccccc3)CC2)cc1`, the growth was 74%. Take `COc1cc(OC)cc(C(=O)Nc2cccc(-c3cn(-c4ccc(S(N)(=O)=O)cc4)nn3)c2)c1`: the growth is 82.8%. As to `CCN(CC)c1ccc(/C=N/Nc2nc(-c3ccc(Br)cc3)cs2)c(O)c1`, the growth is 89.3%. Still for that read-out and setting: as for `Cn1cc(-c2cc(N)n3nc(-c4c[nH]c5ccccc45)cc3n2)c2cc(Br)cnc21`, the figure is -65.1% (active); as for `C#C[C@]1(O)CC[C@H]2[C@@H]3CC=C4c5sc(-c6ccc(O)c(O)c6)nc5CC[C@]4(C)[C@H]3CC[C@@]21C`, -77.6% (active).

Take `Cc1ccc(NCC(=O)Cn2cc(COc3ccc(C=Nc4cnc5ccccc5c4)cc3)nn2)cc1`: the growth is 130%. Same read-out and setting: as for `CN(C)CCOc1ccc(C(=O)C2[C@H](c3ccc(Cl)cc3)[C@@H](c3ccccc3)NC23C(=O)Nc2ccccc23)cc1` (stereo partly drawn), the figure is 9.91% (active); as for `CC(C)(C)OC(=O)/C=C/c1cccc2c1C(=O)NC(C)(c1cc3cc(Cl)ccc3oc1=O)N2` (stereo not drawn), 43.9%. As to `CCOC(=O)/C=C/c1cccc2c1C(=O)NC(C)(c1cc3cc(Cl)ccc3oc1=O)N2` (stereo not drawn), the growth is 47.4%.

Turning to `N=C1N=C(SCc2nc3ccccc3[nH]2)NC(=O)/C1=C/c1ccc(Cl)cc1`, the growth was 102%. Consider `CC(C)CSc1nc(NCCc2c[nH]c3ccccc23)c(C#N)c(-c2ccccc2)n1`, for which the growth was 12.5%. With `COc1cc(-c2cc(-c3cccc(OCC(=O)O)c3)[nH]c(=O)c2C#N)cc(OC)c1OC`, the growth is 111%. Take `COc1ccc(C(SCCNCc2cc(N(C)C)ccn2)(c2ccccc2)c2ccccc2)cc1`: the growth is -58.6% (active). Take `Cc1cccc(-c2nc(Nc3ccc(C)c(S(N)(=O)=O)c3)c3ccccc3n2)c1`: the growth is 19%. On to `Cn1cc(-c2cc(N)n3nc(-c4cn(C)c5ccccc45)cc3n2)c2cc(Br)ccc21`, for which the growth is -24.2% (active). As for `CC12CC[C@@H]3[C@]4(C)COC(c5cn[nH]c5-c5cccc(Cl)c5)O[C@@H]4CC[C@@]3(C)[C@@H]1CC(C1=CCOC1=O)O2` (stereo partly drawn), the growth was 33.7%.

In the case of `Cc1ccc(C2CC(c3ccc(S(=O)(=O)NCCNc4nc(Nc5ccc(F)cc5)nc(N(C)C)n4)cc3)=Nc3c(N)nc(N)nc3N2)cc1` (stereo not drawn), the growth was 38.2%. On to `O=C(NN1C(=O)/C(=C/C=C/c2ccc([N+](=O)[O-])o2)SC1=S)c1ccc(Cl)cc1`, for which the growth was -72.7% (active). For `COc1ccc(NC(=O)Cn2c3c(sc2=O)[C@H]2[C@@H](O)[C@@H](O)[C@H](O)[C@@H]2CS3)cc1`, the growth was 108%. As for `CC1(C)CC[C@]2(C(=O)O)CC[C@]3(C)C(=CCC4[C@@]5(C)C[C@@H](O)[C@@H]6OC(c7ccco7)OC[C@@]6(C)C5CC[C@]43C)C2C1` (stereo partly drawn), the growth is 19.8%. For `C#CCOc1ccc(/C=N/Nc2nc(-c3ccc(Cl)cc3)cs2)cc1OC`, the growth is 68%. Turning to `CCCCCCCCOc1cccc(S(=O)(=O)Nc2ccc(C)cc2C(=O)O)c1`, the growth was 98.4%. For `Nc1nnc(-c2c[nH]c3ccc(Br)cc23)c(-c2c[nH]c3ncc(Br)cc23)n1`, the growth was 27.7%.

Regarding `O=C(c1ccccc1)c1ccc2nc(-c3ccc(F)cc3)[nH]c2c1`, the growth was 51.4%.

On to `Cn1cc(-c2cc(N)n3nc(-c4cn(C)c5ccc(Cl)cc45)cc3n2)c2ccccc21`, for which the growth is 115%.

With `O=C(CSc1nc2ccccc2c(=O)[nH]1)NCCN1CCCCC1`, the growth is 104%. Consider `CCCn1cc(-c2nc(Nc3ccc(C(=O)NCCCCNc4cccc5c4C(=O)N(C4CCC(=O)NC4=O)C5=O)cc3)nc3[nH]ccc23)cn1` (stereo not drawn), for which the growth was 107%.

As for `CCOC(=O)C1=C(N)N(c2ccccc2)C2=C(C(=O)CC(C)(C)C2)C1c1ccccc1Cl` (stereo not drawn), the growth is 60.2%. On to `Cc1ccc(-c2nc(C#N)c(S(=O)(=O)N3CCN(S(=O)(=O)c4ccc(Cl)cc4)CC3)o2)cc1`, for which the growth is 99.6%.

For `O=c1[nH]c2ccc(Cl)cc2cc1CSc1nccc(-c2ccc(Cl)cc2)n1`, the growth was 36.6%. Take `CC1(C)CC[C@]2(C(=O)O)CC[C@]3(C)C(=CCC4[C@@]5(C)C[C@@H](O)[C@@H]6OC(c7ccc(F)cc7)OC[C@@]6(C)C5CC[C@]43C)C2C1` (stereo partly drawn): the growth is 15.7%. For the compound `C=C1CC[C@@H]2[C@]3(C)COC(c4ccccc4)O[C@@H]3CC[C@@]2(C)[C@@H]1C/C=C1/C(=O)OCC1OC(C)=O` (stereo partly drawn), the growth was 15.1%. Regarding `Cc1cccc(Nc2nc3ccccc3nc2/C=C/c2ccc(F)cc2)c1`, the growth is 95.4%.

For the compound `Brc1ccc(N/N=C/c2c[nH]c3ccc(Br)cc23)nc1`, the growth was -75.3% (active). In the case of `C=C1CC[C@@H]2[C@]3(C)COC(c4cn[nH]c4-c4ccc(C)cc4)O[C@@H]3CC[C@@]2(C)[C@@H]1C/C=C1/C(=O)OCC1O` (stereo partly drawn), the growth is 67%. Turning to `O=C(Cn1c(/C=C/c2ccccc2)nc2ccccc2c1=O)Nc1ccc(Cl)cc1`, the growth was 38.7%. Take `CC1(C)CC[C@]2(C(=O)O)CC[C@]3(C)C(=CCC4[C@@]5(C)C[C@@H](O)[C@@H]6OC(c7ccccc7Br)OC[C@@]6(C)C5CC[C@]43C)C2C1` (stereo partly drawn): the growth is 4.53% (active). With `C=C1CCC2C3(C)COC(c4ccco4)OC3CCC2(C)C1CC(Sc1ccccc1)C1=CCOC1=O` (stereo not drawn), the growth was 105%.

Values taken from PubChem BioAssay (NCI).
